The panel holds about 79,000 compounds, 15% with a hit somewhere; the sample as a whole holds those more often. Active and inactive are the calls of the source. Rule as the data show it: active = growth inhibition above about 70%; inactive = the rest.

One experiment can be described thus: NCI Yeast Anticancer Drug Screen. Data for the wt2 strain (AID 169).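 Also: 0% = growth of vehicle-treated yeast cultures.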 To be noted: S. cerevisiae wt2 strain growth inhibition; at 1.2 µM; stronger effect = higher value. A digest of the protocol:
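This strain belongs to a panel of yeast strains with defined genetic alterations in DNA damage repair or cell cycle control. Compounds are applied, and growth inhibition is measured against vehicle-treated cultures.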
As to `O=[N+]([O-])c1cc[n+]([O-])cc1`, the growth inhibition was -3% (inactive).

Regarding `CC1(C)CC(=O)C(/C=N/c2nc(-c3ccccc3)cs2)=C(O)C1`, the growth inhibition was -2% (inactive).

In the case of `Nc1nc(N)c2nc(CNc3ccc(C(=O)NC(CCC(=O)O)C(=O)O)cc3F)cnc2n1` (stereo unspecified), the growth inhibition is -19% (inactive).

In the case of `COC(=O)CC1(O)C(/C=C/c2ccccc2)C(C(=O)OC)C(=O)C(C(=O)OC)C1C(=O)OC` (stereo unspecified), the growth inhibition is -2% (inactive).

For the molecule `CC(C)(C)c1ccc(NS(=O)(=O)c2ccc(N)cc2)cc1`, the growth inhibition is 0% (inactive).

`CCN(CC)CCNc1ccc([N+](=O)[O-])c2nc3ccccc3c(N)c12`: the growth inhibition is 1% (inactive).

As to `CCCCN(CCCC)C(=O)/C=C/c1ccccc1`, the growth inhibition is 6% (inactive).

On to `O=c1[nH]c(-c2ccccc2)nc2c1sc1nc3ccccc3n12`, for which the growth inhibition is 2% (inactive).

For `O=[N+]([O-])c1ccc2c(c1)/C(=N/N=C1c3ccccc3Cc3ccccc31)c1cc([N+](=O)[O-])cc([N+](=O)[O-])c1-2`, the growth inhibition was 15% (inactive).

For the molecule `CC(C)C(C)/C=C\C(C)C1CCC2C3=CC=C4CC(O)CCC4(C)C3CCC21C` (stereo unspecified), the growth inhibition is 0% (inactive).

`O=C1Nc2ccc(Br)cc2C1=Nc1ccc2c(c1)OCO2`: the growth inhibition was 0% (inactive).

With `CCCCOCn1c(=O)[nH]c(=O)c2cc(Br)ccc21`, the growth inhibition was -21% (inactive).

On to `Cc1ccc(S/C(=C\C(=O)O)c2ccccc2)cc1`, for which the growth inhibition was -10% (inactive).

For `O=[N+]([O-])/C=C/c1cc(Cl)c(/C=C/[N+](=O)[O-])cc1Cl`, the growth inhibition was 8% (inactive).

With `Cc1cc(S(=O)(=O)Nc2nnc3cnc4ccccc4n23)c(S)cc1Cl`, the growth inhibition was -1% (inactive).

`O=C(/C=C/c1cc(Cl)cc(Cl)c1O)c1cccc(O)c1`: the growth inhibition was 29% (inactive).

Take `NC1CCCCC1N.Nc1c(N=Nc2ccc(-c3ccc(N=Nc4cc(S(=O)(=O)[O-])c5ccccc5c4N)cc3)cc2)cc(S(=O)(=O)[O-])c2ccccc12.[OH3+].[OH3+].[Pt+4]`: the growth inhibition is -1% (inactive).

Consider `COC(=O)CCC(NC(=S)N/N=C(\C)c1ccccn1)C(=O)OC` (stereo unspecified), for which the growth inhibition was -37% (inactive).

`NC(=O)C(=O)NNc1ccccc1`: the growth inhibition is 3% (inactive).

For the molecule `COc1cc(C2SCC(=O)N2c2ccc(-c3ccc(-n4c(-c5ccccc5)nc5ccccc5c4=O)cc3)cc2)ccc1O` (stereo unspecified), the growth inhibition is -2% (inactive).

For the molecule `COc1ccc(/C=C/c2sc3ccccc3[n+]2CCCCI)cc1OC`, the growth inhibition was -3% (inactive).

For the molecule `Cc1c(C(C)C)cc(OCCO)cc1C(C)C`, the growth inhibition was -4% (inactive).

As to `Cc1cc(NCCCCCCCCNc2cc(C)nc3cc(N)ccc23)c2ccc(N)cc2n1`, the growth inhibition was -39% (inactive).

Regarding `C=C(Cl)COC(=O)Nc1cccc(Cl)c1`, the growth inhibition was -3% (inactive).

`CC(=O)OC1CC2C(C)(C)C(=O)C=C[C@]2(C)C2CCC3(C)C(=CCC3[C@H](CO)C[C@H](O)C(=O)C(C)(C)O)[C@]12C` (stereo partly specified): the growth inhibition is -32% (inactive).

`COc1ccc(/C=C/C(=O)c2ccccc2)cc1OC`: the growth inhibition was -30% (inactive).

For the molecule `COc1c(O)c(C=O)c(Br)c(C=O)c1O`, the growth inhibition is -1% (inactive).

With `O=[N+]([O-])c1cc(Cl)cnc1Br`, the growth inhibition is 0% (inactive).

Regarding `Cc1ccc2c(c1)C1(SC(C)C(=O)N1c1ccc(Cl)cc1)C(=O)N2` (stereo unspecified), the growth inhibition is -2% (inactive).

Consider `COc1cc(CSc2ccc(O)cc2)cc(O)c1O`, for which the growth inhibition was 1% (inactive).

Consider `Cc1ccc2c3ccc4c(c3n(C)c2c1)C(=O)C=CC4=O`, for which the growth inhibition is -47% (inactive).

In the case of `O=C(Nc1ccc(Cl)cc1)Nc1nnc2nc(C(C(=O)c3cccc([N+](=O)[O-])c3Cl)c3nc4nnc(NC(=O)Nc5ccc(Cl)cc5)n4[nH]c3=O)c(=O)[nH]n12`, the growth inhibition is -1% (inactive).

As to `O=C(O)C1CC(c2ccccc2)=NN1c1ccccc1` (stereo unspecified), the growth inhibition was -38% (inactive).

For the molecule `CCCCc1ccc(-n2c(C)c(COC(=O)NC)c(COC(=O)NC)c2C)cc1`, the growth inhibition is -24% (inactive).

Turning to `CCC(=O)c1cc(C(=O)C(=S)SC)cc(C(=O)C(=S)SC)c1`, the growth inhibition is 19% (inactive).

Regarding `CCn1c(O)c(C=Nc2ccccc2)s/c1=N/Nc1nc(-c2ccccc2)cs1`, the growth inhibition was -3% (inactive).

For the molecule `Cc1ccccc1N=C(NO)c1ccccc1`, the growth inhibition was -3% (inactive).

For the molecule `Cc1nc2ccccc2nc1NNc1ccccc1`, the growth inhibition is 3% (inactive).

The same experiment, now with this note: S. cerevisiae wt2 strain growth inhibition; at 3.7 µM; stronger effect = higher value.
On to `O=[N+]([O-])c1cc[n+]([O-])cc1`, for which the growth inhibition is -2% (inactive).

Regarding `CC1(C)CC(=O)C(/C=N/c2nc(-c3ccccc3)cs2)=C(O)C1`, the growth inhibition is 1% (inactive).

With `Nc1nc(N)c2nc(CNc3ccc(C(=O)NC(CCC(=O)O)C(=O)O)cc3F)cnc2n1` (stereo unspecified), the growth inhibition is -11% (inactive).

Turning to `COC(=O)CC1(O)C(/C=C/c2ccccc2)C(C(=O)OC)C(=O)C(C(=O)OC)C1C(=O)OC` (stereo unspecified), the growth inhibition was -2% (inactive).

As for `CC(C)(C)c1ccc(NS(=O)(=O)c2ccc(N)cc2)cc1`, the growth inhibition is 1% (inactive).

Turning to `CCN(CC)CCNc1ccc([N+](=O)[O-])c2nc3ccccc3c(N)c12`, the growth inhibition is -1% (inactive).

As for `CCCCN(CCCC)C(=O)/C=C/c1ccccc1`, the growth inhibition was -4% (inactive).

Regarding `O=c1[nH]c(-c2ccccc2)nc2c1sc1nc3ccccc3n12`, the growth inhibition is -6% (inactive).

Regarding `O=[N+]([O-])c1ccc2c(c1)/C(=N/N=C1c3ccccc3Cc3ccccc31)c1cc([N+](=O)[O-])cc([N+](=O)[O-])c1-2`, the growth inhibition is 41% (inactive).

For `CC(C)C(C)/C=C\C(C)C1CCC2C3=CC=C4CC(O)CCC4(C)C3CCC21C` (stereo unspecified), the growth inhibition is 1% (inactive).

Take `O=C1Nc2ccc(Br)cc2C1=Nc1ccc2c(c1)OCO2`: the growth inhibition is -21% (inactive).

Consider `CCCCOCn1c(=O)[nH]c(=O)c2cc(Br)ccc21`, for which the growth inhibition was -20% (inactive).

`Cc1ccc(S/C(=C\C(=O)O)c2ccccc2)cc1`: the growth inhibition was -11% (inactive).

As for `O=[N+]([O-])/C=C/c1cc(Cl)c(/C=C/[N+](=O)[O-])cc1Cl`, the growth inhibition is 34% (inactive).

With `Cc1cc(S(=O)(=O)Nc2nnc3cnc4ccccc4n23)c(S)cc1Cl`, the growth inhibition was -2% (inactive).

For `O=C(/C=C/c1cc(Cl)cc(Cl)c1O)c1cccc(O)c1`, the growth inhibition is 27% (inactive).

Turning to `NC1CCCCC1N.Nc1c(N=Nc2ccc(-c3ccc(N=Nc4cc(S(=O)(=O)[O-])c5ccccc5c4N)cc3)cc2)cc(S(=O)(=O)[O-])c2ccccc12.[OH3+].[OH3+].[Pt+4]`, the growth inhibition was 10% (inactive).

Turning to `COC(=O)CCC(NC(=S)N/N=C(\C)c1ccccn1)C(=O)OC` (stereo unspecified), the growth inhibition was -29% (inactive).

On to `NC(=O)C(=O)NNc1ccccc1`, for which the growth inhibition is 13% (inactive).

As for `COc1cc(C2SCC(=O)N2c2ccc(-c3ccc(-n4c(-c5ccccc5)nc5ccccc5c4=O)cc3)cc2)ccc1O` (stereo unspecified), the growth inhibition is -2% (inactive).

In the case of `COc1ccc(/C=C/c2sc3ccccc3[n+]2CCCCI)cc1OC`, the growth inhibition is -3% (inactive).

Consider `Cc1c(C(C)C)cc(OCCO)cc1C(C)C`, for which the growth inhibition is -4% (inactive).

Take `Cc1cc(NCCCCCCCCNc2cc(C)nc3cc(N)ccc23)c2ccc(N)cc2n1`: the growth inhibition is -36% (inactive).

On to `C=C(Cl)COC(=O)Nc1cccc(Cl)c1`, for which the growth inhibition is -1% (inactive).

On to `CC(=O)OC1CC2C(C)(C)C(=O)C=C[C@]2(C)C2CCC3(C)C(=CCC3[C@H](CO)C[C@H](O)C(=O)C(C)(C)O)[C@]12C` (stereo partly specified), for which the growth inhibition is -18% (inactive).

Take `COc1ccc(/C=C/C(=O)c2ccccc2)cc1OC`: the growth inhibition is -33% (inactive).

As for `COc1c(O)c(C=O)c(Br)c(C=O)c1O`, the growth inhibition is 2% (inactive).

Regarding `O=[N+]([O-])c1cc(Cl)cnc1Br`, the growth inhibition is 1% (inactive).

For `Cc1ccc2c(c1)C1(SC(C)C(=O)N1c1ccc(Cl)cc1)C(=O)N2` (stereo unspecified), the growth inhibition is 1% (inactive).

On to `COc1cc(CSc2ccc(O)cc2)cc(O)c1O`, for which the growth inhibition was 1% (inactive).

Consider `Cc1ccc2c3ccc4c(c3n(C)c2c1)C(=O)C=CC4=O`, for which the growth inhibition was -28% (inactive).

As to `O=C(Nc1ccc(Cl)cc1)Nc1nnc2nc(C(C(=O)c3cccc([N+](=O)[O-])c3Cl)c3nc4nnc(NC(=O)Nc5ccc(Cl)cc5)n4[nH]c3=O)c(=O)[nH]n12`, the growth inhibition was -2% (inactive).

On to `O=C(O)C1CC(c2ccccc2)=NN1c1ccccc1` (stereo unspecified), for which the growth inhibition was -46% (inactive).

In the case of `CCCCc1ccc(-n2c(C)c(COC(=O)NC)c(COC(=O)NC)c2C)cc1`, the growth inhibition is -10% (inactive).

Regarding `CCC(=O)c1cc(C(=O)C(=S)SC)cc(C(=O)C(=S)SC)c1`, the growth inhibition is 59% (inactive).

With `CCn1c(O)c(C=Nc2ccccc2)s/c1=N/Nc1nc(-c2ccccc2)cs1`, the growth inhibition is -2% (inactive).

For `Cc1ccccc1N=C(NO)c1ccccc1`, the growth inhibition was -3% (inactive).

Take `Cc1nc2ccccc2nc1NNc1ccccc1`: the growth inhibition was 5% (inactive).

Source of the values: PubChem BioAssay (NCI).
